Reference: PubChem BioAssay (NCATS)
Records with an inconclusive call do not appear. Activity calls are given as the source filed them. Calls follow the shape of the dose curve; as a rule, active = well fitted cell-killing curve with a large enough effect; inconclusive = small, poorly fitted or top-dose-only effect, or effect the other way; inactive = no such curve, though single readings can be large or run the other way.

What was measured:
[1] = Quantitative High-Throughput drug screen in 47 multiple myeloma cell lines against the NCATS MIPE library collection: EJM_DSMZ cell viability assay (AID 1918926; also: nearly all actives have a fitted effect of over 30% in size); conditions: EJM myeloma cell viability, CellTiter-Glo ATP, 48 h; series mostly up to 45.8 µM
How it was run: (§1)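 CellTiter-Glo luminescence (ATP) after 48 h compound exposure, 37C/5% CO2; 500 cells/well; MIPE 4.0 approved/investigational drugs pinned in; DMSO = 100%, media only = 0% viability.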

[2] = Quantitative High-Throughput drug screen in 47 multiple myeloma cell lines against the NCATS MIPE library collection: ARP1_JJKsccF8 cell viability assay (AID 1918928; also: nearly all actives have a fitted effect of over 40% in size); conditions: ARP1 myeloma cells viability, CellTiter-Glo ATP, 48 h; series mostly up to 45.8 µM
How it was run: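 Each line was plated at 500 cells/well and treated 48 h with library drugs. Viability came from CellTiter-Glo luminescence relative to DMSO and cell-free medium controls.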

[3] = Quantitative High-Throughput drug screen in 47 multiple myeloma cell lines against the NCATS MIPE library collection: Karpas620_DSMZ cell viability assay (AID 1918959); conditions: Karpas620 myeloma viability, CellTiter-Glo ATP luminescence, 48 h; series mostly up to 45.8 µM; also: nearly all actives have a fitted effect of over 30% in size
How it was run: (§2)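 Steps: seed 500 cells per well; pin-transfer MIPE 4.0 library; incubate 48 h at 37C, 5% CO2, humidified; add CellTiter-Glo, 5 min room temperature; read luminescence.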

[4] = Quantitative High-Throughput drug screen in 47 multiple myeloma cell lines against the NCATS MIPE library collection: Delta47_JCRB cell viability assay (AID 1918925; also: nearly all actives have a fitted effect of over 45% in size); conditions: Delta47 myeloma viability, CellTiter-Glo ATP, 48 h; series mostly up to 45.8 µM
How it was run: as §1

[5] = Quantitative High-Throughput drug screen in 47 multiple myeloma cell lines against the NCATS MIPE library collection: ARD_JJKsccE7 cell viability assay (AID 1918929); conditions: ARD myeloma cell line viability, CellTiter-Glo, 48 h; series mostly up to 45.8 µM
How it was run: as §1

[6] = Quantitative High-Throughput drug screen in 47 multiple myeloma cell lines against the NCATS MIPE library collection: AMO1_DSMZ cell viability assay (AID 1918927; also: nearly all actives have a fitted effect of over 30% in size); conditions: AMO1 myeloma cells viability, CellTiter-Glo ATP luminescence, 48 h; series mostly up to 45.8 µM
How it was run: as §1

[7] = Quantitative High-Throughput drug screen in 47 multiple myeloma cell lines against the NCATS MIPE library collection: FR4_PLB cell viability assay (AID 1918924; also: nearly all actives have a fitted effect of over 35% in size); conditions: FR4_PLB myeloma cells viability, CellTiter-Glo ATP, 48 h; series mostly up to 45.8 µM
How it was run: as §2

Measured: Potency
Potency is read from the fitted curve at half-maximal effect.

N=c1ccn2c(n1)O[C@H]1[C@@H](O)[C@@H](CO)O[C@H]12
active: [2] 0.332 µM | [3] 16.6 µM
inactive: [1]

C=C1C[C@@]2(O)O[C@@]3(C[C@H]2C(C)C)[C@H](C)CC[C@H]13
not listed: [6] | [7]
inactive: all other assays above

CCN1CCN(C(=O)N[C@H](C(=O)N[C@@H]2C(=O)N3C(C(=O)O)=C(CSc4nnnn4C)CS[C@@H]23)c2ccc(O)cc2)C(=O)C1=O
not listed: [3] | [7]
inactive: all other assays above

CC(C)OC(=O)[C@H](C)N[P@](=O)(OC[C@H]1O[C@@H](n2ccc(=O)[nH]c2=O)[C@](C)(F)[C@H]1O)Oc1ccccc1
not listed: [7]
inactive: all other assays above

C=CC[C@@H]1C=C(C)C[C@H](C)C[C@H](OC)[C@H]2O[C@@](O)(C(=O)C(=O)N3CCCC[C@H]3C(=O)O[C@H](C(C)=C[C@@H]3CC[C@H](O)[C@H](OC)C3)[C@@H](C)[C@@H](O)CC1=O)[C@@H](C)C[C@@H]2OC
active: [4] 1.87 µM | [6] 2.64 µM | [2] 2.09 µM | [5] 2.09 µM

CC1(C)[C@H](O[C@H]2O[C@H](C(=O)O)[C@@H](O)[C@H](O)[C@H]2O[C@@H]2O[C@H](C(=O)O)[C@@H](O)[C@H](O)[C@H]2O)CC[C@@]2(C)[C@H]1CC[C@]1(C)[C@H]2C(=O)C=C2[C@H]3C[C@@](C)(C(=O)O)CC[C@]3(C)CC[C@]21C
inactive: [4] | [6] | [2] | [3]

Cc1onc(-c2ccccc2)c1C(=O)N[C@@H]1C(=O)N2[C@@H](C(=O)O)C(C)(C)S[C@@H]12
inactive: [7] | [1] | [5]

COc1cc(C)c(C=CC(C)=CC=CC(C)=CC(=O)O)c(C)c1C
active: [3] 7.43 µM
inactive: [7] | [6] | [2] | [5]

CC(=O)NC(CS)C(=O)O (configuration not stated)
inactive: [1]

CC(C)(O)CC[C@@H](O)[C@](C)(O)[C@H]1CC[C@@]2(O)C3=CC(=O)[C@@H]4C[C@@H](O)[C@@H](O)C[C@]4(C)[C@@H]3CC[C@]12C
not listed: [3] | [7]
inactive: all other assays above

Cc1cn([C@@H]2O[C@H](CO)[C@@H](O)[C@H]2F)c(=O)[nH]c1=O
not listed: [2] | [7]
inactive: all other assays above

CC(=O)O[C@]1(C(C)=O)CC[C@H]2[C@@H]3C=C(C)C4=CC(=O)CC[C@]4(C)[C@@H]3CC[C@@]21C
active: [6] 8.33 µM | [3] 14.8 µM
inactive: [1]

Cc1cc(-c2nnc3n2CCCCC3)c(C)n1-c1ccccc1
inactive: [4] | [6] | [2] | [5]

COC(=O)C=CC(=O)OC
inactive: [6] | [3]
active: [5] 1.18 µM

C[C@]12C=CC(=O)N[C@@H]1CC[C@H]1[C@H]3CC[C@@H](C(=O)Nc4cc(C(F)(F)F)ccc4C(F)(F)F)[C@@]3(C)CC[C@@H]12
inactive: [6] | [5] | [3]
active: [7] 18.7 µM

C=CCNC1=C2C[C@@H](C)C[C@H](OC)[C@@H](O)[C@@H](C)C=C(C)[C@H](OC(N)=O)[C@@H](OC)C=CC=C(C)C(=O)NC(=CC1=O)C2=O
active: [1] 4.18 µM | [6] 0.0935 µM | [2] 0.148 µM | [5] 0.0935 µM | [3] 1.87 µM

C[C@H]1C[C@H]2[C@@H]3CCC4=CC(=O)C=C[C@]4(C)[C@@H]3C(=O)C[C@]2(C)[C@@]1(O)C(=O)CO
inactive: [4] | [1] | [6] | [5]

COc1ccc(S(=O)(=O)Nc2cc(-c3c(O)ccc4ccccc34)c(O)c3ccccc23)cc1
active: [4] 9.35 µM | [1] 23.5 µM | [6] 14.8 µM | [2] 11.8 µM | [5] 5.26 µM | [3] 1.66 µM

C#C[C@]1(O)CC[C@@H]2[C@@H]3CCC4=CC(=O)CC[C@@H]4[C@H]3CC[C@@]21CC
inactive: [4] | [1] | [2] | [3]

Cc1[nH]c(C=C2C(=O)Nc3ccccc32)c(C)c1CCC(=O)O
active: [1] 5.9 µM | [5] 20.9 µM | [3] 18.7 µM

N#CC(=C(O)c1ccc(Cl)cc1Cl)c1nc2cc(Cl)ccc2c(=O)[nH]1
inactive: [4] | [1] | [2] | [5]

CC(=O)ON=C1C(c2c(O)[nH]c3cc(Br)ccc23)=Nc2ccccc21
active: [4] 5.26 µM | [1] 11.8 µM | [6] 1.87 µM | [2] 10.5 µM | [5] 5.26 µM | [3] 4.69 µM

N#CC(=C(N)Sc1ccc(N)cc1)c1ccccc1C(F)(F)F
inactive: [1]
active: [4] 5.9 µM | [2] 14.8 µM

C=CCNc1c(O)cc2c(O)c1C[C@@H](C)C[C@H](OC)[C@@H](O)[C@@H](C)C=C(C)[C@H](OC(N)=O)[C@@H](OC)C=CC=C(C)C(=O)N2
active: [1] 1.05 µM | [6] 0.148 µM | [2] 0.148 µM | [5] 0.0743 µM | [3] 1.18 µM

CCc1cc(C(C)=NOCc2ccc(C3CCCCC3)c(C(F)(F)F)c2)ccc1CN1CC(C(=O)O)C1
active: [4] 20.9 µM | [5] 4.69 µM

C=C1CCC2[C@](C)(CO)C(O)CC[C@]2(C)C1CC=C1C(=O)OCC1O (some centres not stated)
not listed: [6] | [7]
inactive: all other assays above

COc1ccc(CCC(=O)c2c(O)cc(O[C@@H]3O[C@H](CO)[C@@H](O)[C@H](O)[C@@H]3O[C@@H]3O[C@@H](C)[C@H](O)[C@@H](O)[C@@H]3O)cc2O)cc1O
inactive: [1] | [6] | [5] | [3]

O=C(Nc1cccc(Nc2ncc(Br)c(NCCc3cnc[nH]3)n2)c1)N1CCCC1
active: [4] 4.18 µM | [1] 16.6 µM | [2] 18.7 µM
inactive: [6] | [3]

COc1cc2c(cc1O)CCC1C2CC[C@@]2(C)C1CC[C@@H]2O (some centres not stated)
active: [4] 2.64 µM

CCCCCCCCCCCC(CC1OC(=O)C1CCCCCC)OC(=O)C(CC(C)C)NC=O (configuration not stated)
not listed: [4] | [7]
inactive: all other assays above

CC(=O)OCC(=O)[C@@]12N=C(C)O[C@H]1C[C@H]1[C@@H]3CCC4=CC(=O)C=C[C@]4(C)[C@@H]3[C@@H](O)C[C@@]12C
active: [5] 1.05 µM
inactive: [4] | [1] | [2] | [3]

CNC(=O)c1cccc(-c2ccc3c(N4CCOC[C@H]4C)nc(N4CCOC[C@H]4C)nc3n2)c1
active: [4] 0.0296 µM | [1] 1.66 µM | [6] 0.0833 µM | [2] 0.0187 µM | [5] 1.18 µM

C[C@H](CCC(=O)O)[C@H]1CC[C@H]2[C@@H]3[C@H](O)C[C@@H]4C[C@H](O)CC[C@]4(C)[C@@H]3CC[C@]12C
not listed: [7]
inactive: all other assays above

O=C1NC(=O)[C@@H](c2cn3c4c(cccc24)CCC3)[C@H]1c1c[nH]c2ccccc12
active: [1] 20.9 µM | [6] 0.0469 µM | [5] 0.0662 µM | [3] 0.0743 µM
